Screening data deposited in PubChem by National Center for Advancing Translational Sciences (NCATS).
Vif-A3G inh – inhibitors of Vif-APOBEC3G interaction. 410,000 compounds, 0.076% hits. HeLa A3G-eYFP + Vif (tagged APOBEC3G with the HIV-1 protein that degrades it), YFP fluorescence, overnight. AID 602310. Q9HC16. Potency, µM (highest dose often 46.1 µM), for the others: at the highest dose activity, negative = active, actives largely listed as inhibitors; also: % is scaled to controls: 0 for no effect and ±100 for the full control effect; nearly all actives have a fitted effect of over 60% in size
Target sequence (Q9HC16 whole entry, looked up): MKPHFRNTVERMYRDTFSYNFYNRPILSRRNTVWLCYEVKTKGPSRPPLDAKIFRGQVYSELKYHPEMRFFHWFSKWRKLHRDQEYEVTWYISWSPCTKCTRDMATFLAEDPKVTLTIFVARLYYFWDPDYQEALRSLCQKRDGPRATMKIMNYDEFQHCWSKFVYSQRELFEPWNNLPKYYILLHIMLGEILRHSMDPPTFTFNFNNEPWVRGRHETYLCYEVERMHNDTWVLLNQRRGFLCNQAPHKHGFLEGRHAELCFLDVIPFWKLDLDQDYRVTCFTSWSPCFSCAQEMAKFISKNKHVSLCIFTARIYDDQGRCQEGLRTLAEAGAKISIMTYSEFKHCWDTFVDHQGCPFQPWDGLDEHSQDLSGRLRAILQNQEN
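Read-out is eYFP fluorescence (Ex 488/Em 500-530) from Vif-expressing HeLa A3G-eYFP cells; more signal means A3G escaped Vif-mediated degradation. Cells plated overnight, compound pinned in, incubated overnight at 37 deg C.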
Epigenetic derep – epigenetic control regulation, reporter derepression | murine LDR cells, GFP reporter derepression, 30 h | Potency, µM (highest dose often 53.9 µM), inactives show top-dose GFP activation, actives largely listed as activators | 280,000 compounds, 0.2% hits | AID 1865; also: % of control where 0% means no effect; nearly all actives have a fitted effect of over 60% in size
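Readout is the number of GFP-expressing murine LDR cells, counted by cytometry following washing. Cells were treated with compound for 30 h at 37 C; the stably integrated CMV-GFP locus is normally silent.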
Vif-APOBEC3F blk – blocks the Vif interaction with APOBEC3F. HeLa A3F-eYFP + Vif (tagged APOBEC3F with the HIV-1 protein that degrades it), YFP fluorescence increase. Potency, µM (top dose mostly 46.1 µM), inactives show top-dose activity, negative = active. 390,000 compounds, 0.2% hits; also: % of control where 0% means no effect; nearly all actives have a fitted effect of over 65% in size
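Fluorescence increase (Ex 488/Em 500-530) after overnight compound treatment at 37 deg C flags inhibition of Vif-driven A3F-eYFP loss in stable HeLa A3F-eYFP/Vif cells seeded overnight beforehand.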
* hit, by the source's call; ? = inconclusive; . = not tested or not shown. A selection: hits, their analogues and other compounds. The true share with any hit is near 0.34%. Calls follow the shape of the dose curve; as a rule, active = well fitted curve in the direction sought with a large enough effect; inconclusive = small, poorly fitted or top-dose-only effect, or another doubt; inactive = no such curve, though single readings can be large; an effect the other way counts as inactive or inconclusive. Potency is read from the fitted curve at half-maximal effect.

SMILES	Vif-A3G inh	Epigenetic derep	Vif-APOBEC3F blk
CN1CCc2c(sc(NC(=O)CSc3ccc(F)cc3)c2-c2nc3ccccc3s2)C1	?	3.2µM*	?
COc1ccc(NC(=O)c2sc3nc4c(cc3c2N)CN(C(C)C)CC4)c(OC)c1	3%	0%	1%
CC1CC(C)(C)Nc2ccc(OC(=O)c3ccco3)cc21 (stereo not given)	22µM*	?	32µM*
CC1C/C(=C/c2ccncc2)C(=O)/C(=C/c2ccncc2)C1 (stereo not given)	?	?	13%
COc1ccc(-c2cn3nc(SCC(=O)Nc4ccc(C)c(Cl)c4)ccc3n2)cc1	-5%	6%	-10%
COCc1cc(CN2CCCC2)c(O)c2ncccc12	1%	0%	-4%
Cc1ccc2c(c1)c(/C=C/c1cc[n+](C)cc1)c(C)n2C	?	.	-91%
NS(=O)(=O)c1ccc(S(=O)(=O)N2CCN(c3nc(-c4cccs4)nc4ccccc34)CC2)cc1	-6%	.	.
Cc1ccc(-c2cc(C(=O)N/N=C/c3ccc([N+](=O)[O-])o3)c3ccccc3n2)o1	-19%	.	-8%
Cc1ccccc1NC(=O)CSc1nc2nccnc2c(=O)n1CCc1c[nH]c2ccccc12	-6%	0%	8%
COC(=O)c1ccc(Cl)cc1NC(=O)N1CC=C(c2c[nH]c3ccccc23)CC1	?	28µM*	22µM*
N#CC1=C(S)N(c2ccc(F)cc2)C2(CCCCC2)NC1=O	9%	?	11µM*
COc1ccc(NC(=O)C2CCN(S(=O)(=O)c3cccc(-c4noc(C)n4)c3)CC2)cc1OC	2%	-1%	-5%
COC(=O)C1(C(=O)OC)C[C@@H]2CON=C2[C@H]1c1ccccc1	.	0%	.
Cc1ccc(C2=NN(S(C)(=O)=O)C(c3cccs3)C2)cc1 (stereo not given)	4%	1%	12%
OCc1cn(-c2ccccc2)nc1-c1ccco1	1%	-5%	-2%
CCOC(=O)/C(C#N)=C\C=C1C=CN(C)C=C1	?	12%	22µM*
O=C(CSc1cccc2cccnc12)N/N=C/c1ccc(F)cc1	-2%	0%	10%
O=C1c2ccccc2-c2cccnc21	-7%	.	1%
COc1cc(/C=C2/SC(=Nc3ccc(O)cc3)NC2=O)ccc1O	?	4%	25µM*
O=C(Cn1c(=O)n(Cc2nc(-c3ccccc3)no2)c(=O)c2cc3c(cc21)OCO3)Nc1ccc(Cl)cc1	3%	-2%	2%
COc1ccc2c(C)cc(SCC#N)nc2c1	?	2%	22µM*
N=c1n(CC(=O)c2ccc([N+](=O)[O-])cc2)c2ccccc2n1Cc1ccccc1	?	22µM*	13µM*
Cc1ccc(/C=C2/NC(=O)N(Cc3ccccc3F)C2=O)s1	?	3.5µM*	?
Cc1cc(C)c(NC(=O)CCC(=O)N2Cc3ccccc3Oc3ncccc32)c(C)c1	-4%	1%	3%
SMILES	Vif-A3G inh	Epigenetic derep	Vif-APOBEC3F blk
O=C(NCCCN1CCOCC1)c1cc(-c2cccs2)on1	1%	14µM*	-15%
N#C/C(=C\c1ccc(O)cc1)c1nc2ccccc2o1	?	1%	?
CCC(=O)/C=C1/Sc2ccccc2N1CC	-1%	1%	6%
O=C(NCc1ccco1)c1c[nH]c2ccc(S(=O)(=O)Nc3ccc(F)cc3F)cc2c1=O	-5%	4%	-6%
C=C[C@@H]1CN2CC[C@@H]1C[C@H]2[C@H](O)c1ccnc2ccc(OC)cc12	.	1%	.
COc1ccccc1N1CCN(Cc2cc(COC(C)C)c3cccnc3c2O)CC1	-1%	3.5µM*	-5%
c1ccc(-c2nc(NC3CCCC3)c3ccccc3n2)cc1	0%	.	8%
COc1ccc(OC)c(C2CC(=O)Nc3c2c(=O)n(C)c2ncnn32)c1 (stereo not given)	0%	0%	-3%
COc1ccc(Nc2nc3ccccc3nc2NS(=O)(=O)c2cccs2)cc1	-1%	-1%	5%
COC(=O)c1ccc(Nc2c([N+](=O)[O-])ccc3nonc23)cc1	?	.	25µM*
CCCCN(C(=O)c1ccc([N+](=O)[O-])s1)c1c(N)n(CCCC)c(=O)[nH]c1=O	-17%	.	13µM*
O=C(N/N=C/c1sc(N2CCOCC2)nc1-c1ccccc1)c1ccccc1F	-1%	0%	-14%
Cc1ccc(SC2=C(Sc3ccc(C)cc3)C(=O)c3ccccc3C2=O)cc1	-10%	6%	8.9µM*
Cc1cccc(C)c1NC(=O)c1sc(-n2nc(C)c(Cc3ccccc3)c2C)nc1C	0%	6%	-3%
CCN(CC)c1ccc(-c2nc(-c3ccco3)no2)cc1[N+](=O)[O-]	4%	-3%	1%
Cc1sc2ccccc2[n+]1CCC[n+]1c(C)sc2ccccc21	-1%	.	.
CCn1c(C(=O)Nc2cc(C)cc(C)c2)cc2sc(Cl)cc21	2%	1%	-7%
